Assay results: PubChem BioAssay (NCATS)
“And” between values parts separate entries of the source, which are not always exact repeats. Equal values may be shown once. Inconclusive results are not listed. A structure can be active in one record and inactive in another. The source made the active and inactive calls. Unless noted, the call rests on the fitted dose curve; in most records, active means well fitted curve in the direction sought with a large enough effect; inconclusive means small, poorly fitted or top-dose-only effect, or another doubt; inactive means no such curve, though single readings can be large; an effect the other way counts as inactive or inconclusive.

Experiments:
[1] = Cellular Toxicity (caspase-3) N2a (AID 665);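 further: compound exposure lasted 16 h at 37 °C before readout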
Method in brief: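 N2a cells, 1500/well, 5 h settle at 37 °C; cpd 16 h, 37 °C; Caspase-Glo 3/7, 1 h RT; luminescence. Norm: DMSO = 0, 10 uM staurosporine = 100%. AC50, Hill fit.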

[2] = Cellular Toxicity (caspase-3) NIH 3T3 (AID 666)
Method in brief: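 Luminescence from aminoluciferin released by caspase-3/7 cleavage of a peptide substrate served as read-out. Mouse fibroblast NIH 3T3 cells were exposed to compounds over a concentration range for 16 hours, and AC50 values came from standard Hill modelling.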

[3] = Cellular Toxicity (caspase-3) Renal Proximal Tubule (AID 667);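 further: cells exposed to compound for 16 hours at 37 °C before detection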
Method in brief: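 Luminescent caspase 3/7 signal from peptide-aminoluciferin cleavage measures apoptosis in freshly isolated rat kidney proximal tubule cells after 16 h compound exposure. Concentration-response data are normalized to DMSO and 10 uM staurosporine, and AC50 values come from Hill equation fits.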

[4] = molecular target: Guanine nucleotide-binding protein G(i) subunit alpha-1 (Homo sapiens) (UniProt P63096); experiment: qHTS Assay for Inhibitors of RGS12 GoLoco Motif Activity (Green Fluorophore) (AID 879);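 further: negative values mean loss of peptide binding seen as reduced polarization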
Guanine nucleotide-binding protein G(i) subunit alpha-1 (Homo sapiens), sequence (P63096 whole entry, looked up): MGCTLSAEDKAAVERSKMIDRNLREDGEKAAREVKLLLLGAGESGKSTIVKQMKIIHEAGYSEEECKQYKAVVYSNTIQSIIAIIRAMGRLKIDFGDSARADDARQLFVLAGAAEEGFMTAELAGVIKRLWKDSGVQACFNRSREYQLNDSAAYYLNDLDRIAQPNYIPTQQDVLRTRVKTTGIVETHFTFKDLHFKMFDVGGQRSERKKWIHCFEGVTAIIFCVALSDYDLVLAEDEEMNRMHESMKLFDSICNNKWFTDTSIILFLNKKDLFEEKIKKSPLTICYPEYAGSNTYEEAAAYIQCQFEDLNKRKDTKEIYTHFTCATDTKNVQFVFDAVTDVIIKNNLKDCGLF
Method in brief: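 Fluorescence polarization assay: 50 nM Gαi1 with 10 nM FITC-labeled RGS12 GoLoco peptide in 10 mM Tris pH 7.5, 150 mM NaCl, 0.1 mM GDP, 0.05% NP40, 10 min at room temperature with compound.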

[5] = Confirmation and Secondary Assay for Modulators of Hemoglobin Beta Chain Splicing at IVS2 654 locus (AID 910);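 further: HeLa cells stably carrying EGFP split by mutant beta-globin IVS2-654 intron; per-well total GFP intensity by laser scanning cytometry after 2-day treatment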
Method in brief: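 Readout: per-well total peak green fluorescence (488 nm ex, 500–520 nm em) from objects 5–250 µm, reflecting correct splicing of an EGFP-654 reporter. Compounds were applied for 2 days at 37 °C to overnight-plated HeLa EGFP-654 cells; controls were DMSO and 500 nM IVS2-654 PNA.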

[6] = qHTS Assay for Identification of Small Molecule Agonists for Thrombopoietin (TPO) Signaling Pathway (AID 917)
Method in brief: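 Activators of TPO signaling were sought in murine Ba/F3 cells transfected with the human receptor, using a luciferase gene driven by the Glycoprotein IIb promoter; 24-hr compound exposure at 37 C alongside 26 pM TPO, in IL-3-free medium.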

[7] = molecular target: Muscarinic acetylcholine receptor M1 (Rattus norvegicus) (UniProt P08482); experiment: qHTS Assay for Antagonists of Acetylcholine Muscarinic M1 Receptor: Measurement of IP-One Response (AID 944); further: nearly all actives have a fitted effect of over 75% in size; further: potency means the concentration at half of the fitted maximal effect
Muscarinic acetylcholine receptor M1 (Rattus norvegicus), sequence (P08482 whole entry, looked up): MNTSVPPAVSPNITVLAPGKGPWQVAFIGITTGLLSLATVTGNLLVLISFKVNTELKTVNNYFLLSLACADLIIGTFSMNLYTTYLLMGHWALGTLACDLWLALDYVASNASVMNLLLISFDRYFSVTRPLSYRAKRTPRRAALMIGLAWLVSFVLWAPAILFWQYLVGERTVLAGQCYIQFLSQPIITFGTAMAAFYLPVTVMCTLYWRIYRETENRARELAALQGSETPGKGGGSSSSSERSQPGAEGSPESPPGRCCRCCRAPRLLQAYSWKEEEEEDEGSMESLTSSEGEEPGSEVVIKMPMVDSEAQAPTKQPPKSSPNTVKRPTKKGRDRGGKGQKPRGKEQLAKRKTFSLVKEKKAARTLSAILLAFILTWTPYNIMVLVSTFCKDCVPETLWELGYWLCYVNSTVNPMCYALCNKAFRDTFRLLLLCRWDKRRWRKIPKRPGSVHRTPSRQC
Method in brief: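 M1-CHO (rat), 2000 cells/well, overnight recovery; cpd 10 min; carbachol EC80 (200 nM), 30 min, HEPES buffer + 50 mM LiCl pH 7.4; IP-One HTRF, Ex 337, Em 620/665 nm.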

[8] = MultiTox-Fluor Cytotoxicity Assay - LYMP1-001 - Dead Cells (AID 946)
Method in brief: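 LYMP1-001 lymphoblastoid cells (2500/well) treated 16 h at 37 C. Dead-cell protease cleavage of bis-AAF-R110 read at Ex/Em 485/520. Normalized to DMSO and 15 uM tetraoctylammonium bromide; AC50 from Hill fits.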

[9] = molecular target: Cytochrome P450 3A4 (Homo sapiens) (UniProt P08684); experiment: qHTS Assay for Inhibitors and Substrates of Cytochrome P450 3A4 (AID 884); further: series mostly up to about 57 µM; nearly all actives have a fitted effect of over 50% in size
Cytochrome P450 3A4 (Homo sapiens), sequence (P08684 whole entry, looked up): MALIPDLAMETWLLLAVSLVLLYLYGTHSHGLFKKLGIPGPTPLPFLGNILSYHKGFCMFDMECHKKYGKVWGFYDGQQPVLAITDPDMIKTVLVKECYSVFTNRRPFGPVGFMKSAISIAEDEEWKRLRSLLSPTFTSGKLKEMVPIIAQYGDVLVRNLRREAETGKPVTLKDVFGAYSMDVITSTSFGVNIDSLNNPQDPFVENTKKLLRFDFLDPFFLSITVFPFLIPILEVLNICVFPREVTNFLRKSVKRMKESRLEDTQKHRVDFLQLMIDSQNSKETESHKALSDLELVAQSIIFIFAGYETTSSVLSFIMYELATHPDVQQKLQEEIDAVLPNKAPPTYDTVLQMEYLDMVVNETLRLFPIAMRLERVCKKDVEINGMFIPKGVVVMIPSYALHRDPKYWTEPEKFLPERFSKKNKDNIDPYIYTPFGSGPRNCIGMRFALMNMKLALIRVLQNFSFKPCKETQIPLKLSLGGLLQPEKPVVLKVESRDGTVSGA
Method in brief: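 20 nM human CYP3A4 with 25 uM Luciferin-PPXE (at KM) in 200 mM KPO4, preincubated 10 min with compound; NADPH regeneration started a 60 min RT reaction. Luciferin detected by luminescence, normalized to 57 uM ketoconazole as full inhibition.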

[10] = molecular target: Muscarinic acetylcholine receptor M1 (Rattus norvegicus) (UniProt P08482); experiment: qHTS Assay for Antagonists of Acetylcholine Muscarinic M1 Receptor: Kinetic Measurement of Intracellular Calcium Response (AID 943); further: nearly all actives have a fitted effect of over 75% in size; further: potency means the concentration at half of the fitted maximal effect
Method in brief: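 Rat M1-CHO cells, 2000/well, overnight → Fluo-4 no-wash dye with probenecid, 1 h 37C → compound 10 min, room temp → basal read 6 s → carbachol EC80 (100 nM) → 4 min kinetic read; peak/basal.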

[11] = molecular target: Pyruvate kinase (Leishmania mexicana) (UniProt Q27686); experiment: qHTS Validation Assay for Inhibitors of Leishmania Mexicana Pyruvate Kinase (AID 945)
Pyruvate kinase (Leishmania mexicana), sequence (Q27686 2-499 E452W): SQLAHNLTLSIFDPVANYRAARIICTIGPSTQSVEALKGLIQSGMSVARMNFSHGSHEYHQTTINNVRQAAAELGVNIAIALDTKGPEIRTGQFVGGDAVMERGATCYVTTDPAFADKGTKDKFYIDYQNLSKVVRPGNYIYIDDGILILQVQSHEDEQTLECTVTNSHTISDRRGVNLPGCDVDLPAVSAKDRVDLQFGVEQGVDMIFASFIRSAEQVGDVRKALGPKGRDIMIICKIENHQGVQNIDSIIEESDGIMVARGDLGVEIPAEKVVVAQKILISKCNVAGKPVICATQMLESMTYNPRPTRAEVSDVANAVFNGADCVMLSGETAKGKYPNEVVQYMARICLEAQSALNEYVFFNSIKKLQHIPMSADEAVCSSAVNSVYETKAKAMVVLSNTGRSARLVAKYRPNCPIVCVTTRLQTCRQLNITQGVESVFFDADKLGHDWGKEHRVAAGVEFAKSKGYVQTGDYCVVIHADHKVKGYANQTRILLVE
Method in brief: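 Substrate mix (0.5 mM PEP, 0.1 mM ADP, 7 mM MgCl2, 50 mM KCl, pH 7.2 imidazole) received compound by pin tool, then 0.2 nM LmPYK E451W. After 1 h at room temperature, PKLight was added and luminescence measured.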

[12] = molecular target: Cytochrome P450 2C9 (Homo sapiens) (UniProt P11712); experiment: qHTS Assay for Inhibitors and Substrates of Cytochrome P450 2C9 (AID 883); further: nearly all actives have a fitted effect of over 60% in size; further: potency means the concentration at half of the fitted maximal effect
Cytochrome P450 2C9 (Homo sapiens), sequence (P11712 whole entry, looked up): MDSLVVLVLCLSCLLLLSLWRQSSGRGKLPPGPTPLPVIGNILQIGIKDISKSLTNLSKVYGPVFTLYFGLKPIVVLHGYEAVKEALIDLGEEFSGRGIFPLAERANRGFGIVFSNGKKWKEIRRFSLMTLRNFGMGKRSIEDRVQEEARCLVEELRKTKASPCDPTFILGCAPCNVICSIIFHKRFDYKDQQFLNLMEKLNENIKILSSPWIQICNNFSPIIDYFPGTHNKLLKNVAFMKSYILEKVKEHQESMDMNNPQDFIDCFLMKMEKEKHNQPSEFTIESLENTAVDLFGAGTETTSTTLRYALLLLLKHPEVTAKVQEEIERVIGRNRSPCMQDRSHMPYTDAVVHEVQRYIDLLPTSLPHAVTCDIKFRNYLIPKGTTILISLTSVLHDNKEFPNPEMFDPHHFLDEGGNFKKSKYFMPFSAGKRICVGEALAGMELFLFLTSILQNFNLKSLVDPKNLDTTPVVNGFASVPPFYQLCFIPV
Method in brief: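 Turnover of Luciferin-H (100uM, KM) by 10nM human CYP2C9 was measured over 60 min at 37C with NADPH regeneration; inhibitors and some substrates reduce luminescence. Data normalized to sulphaphenazole 57uM.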

[13] = molecular target: Cytochrome P450 3A4 (Homo sapiens) (UniProt P08684); experiment: qHTS Assay for Activators of Cytochrome P450 3A4 (AID 885); further: nearly all actives have a fitted effect of over 65% in size
Method in brief: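 Human CYP3A4 (20 nM) with Luciferin-PPXE at 25 uM (its KM) in 200 mM KPO4; 10 min compound preincubation, then NADPH regeneration and 60 min reaction at RT. Luciferin read by luminescence; normalized to 57 uM ketoconazole full inhibition.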

[14] = qHTS Assay for Identification of Small Molecule Antagonists for NFkB Signaling Pathway (AID 895; active means well fitted inhibition curve with a large enough effect in the signal ratio, with a control signal flat, not every such curve was filed as active; the % refers to the signal ratio)
Method in brief: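 Beta-lactamase reporter read-out (460 and 530 nm emission ratio, 405 nm excitation, 2 hrs substrate loading RT) after 5 hr stimulation with 10 pM TNF alpha in compound-treated NFkB-bla ME-180 cells in low-serum medium.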

[15] = molecular target: Cytochrome P450 2C19 (Homo sapiens) (UniProt P33261); experiment: qHTS Assay for Inhibitors and Substrates of Cytochrome P450 2C19 (AID 899); further: nearly all actives have a fitted effect of over 60% in size; further: potency means the concentration at half of the fitted maximal effect
Cytochrome P450 2C19 (Homo sapiens), sequence (P33261 whole entry, looked up): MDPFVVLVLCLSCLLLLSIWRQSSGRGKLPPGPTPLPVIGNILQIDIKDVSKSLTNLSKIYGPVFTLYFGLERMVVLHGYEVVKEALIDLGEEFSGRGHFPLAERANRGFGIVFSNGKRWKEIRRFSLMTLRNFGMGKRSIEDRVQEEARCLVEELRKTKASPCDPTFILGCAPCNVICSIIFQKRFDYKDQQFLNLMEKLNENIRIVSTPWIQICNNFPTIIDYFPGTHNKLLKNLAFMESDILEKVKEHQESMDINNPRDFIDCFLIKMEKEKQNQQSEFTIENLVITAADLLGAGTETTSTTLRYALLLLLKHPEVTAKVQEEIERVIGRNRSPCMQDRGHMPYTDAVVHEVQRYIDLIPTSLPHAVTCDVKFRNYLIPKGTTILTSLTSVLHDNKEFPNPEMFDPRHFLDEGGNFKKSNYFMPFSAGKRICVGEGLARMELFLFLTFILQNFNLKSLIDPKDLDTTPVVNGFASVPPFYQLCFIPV
Method in brief: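 Reactions contain 5nM enzyme, 10uM Luciferin-H EGE (KM) and 50mM KPO4; compound preincubates 10 min at 37C, NADPH regeneration starts turnover for 60 min. Luminescence after detection reagent gives activity.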

[16] = Cell Viability - LYMP2-001 (AID 921);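 further: series mostly up to about 92 µM; cells exposed to compound for 24 h at 37 °C; nearly all actives have a fitted effect of over 70% in size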
Method in brief: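 CellTiter-Glo luminescence (intracellular ATP) after 24 hr compound exposure at 37 C, 2500 lymphoblastoid cells/well in complete medium. AC50 fitted with standard Hill equation; tetraoctylammonium bromide positive control.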

[17] = molecular target: Cytochrome P450 2D6 (Homo sapiens) (UniProt P10635); experiment: qHTS Assay for Inhibitors and Substrates of Cytochrome P450 2D6 (AID 891); further: nearly all actives have a fitted effect of over 60% in size; further: potency means the concentration at half of the fitted maximal effect
Cytochrome P450 2D6 (Homo sapiens), sequence (P10635 whole entry, looked up): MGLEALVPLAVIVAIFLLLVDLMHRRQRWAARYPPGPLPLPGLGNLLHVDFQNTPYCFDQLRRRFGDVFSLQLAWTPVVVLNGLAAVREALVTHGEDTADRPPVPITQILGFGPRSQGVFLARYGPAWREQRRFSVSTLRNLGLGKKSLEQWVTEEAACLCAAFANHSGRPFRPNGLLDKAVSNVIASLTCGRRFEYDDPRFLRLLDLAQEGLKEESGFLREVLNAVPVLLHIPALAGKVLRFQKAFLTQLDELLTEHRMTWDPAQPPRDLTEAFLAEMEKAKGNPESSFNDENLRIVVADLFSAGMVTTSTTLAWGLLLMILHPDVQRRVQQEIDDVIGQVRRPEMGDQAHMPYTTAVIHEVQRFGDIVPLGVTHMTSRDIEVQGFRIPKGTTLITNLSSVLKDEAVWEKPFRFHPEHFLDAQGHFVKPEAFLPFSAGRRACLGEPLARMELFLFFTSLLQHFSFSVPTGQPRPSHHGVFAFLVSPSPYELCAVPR
Method in brief: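 Human CYP2D6 (5 nM) with 30 uM Luciferin-ME EGE (at Km) in 100 mM KPO4, compound preincubated 10 min, then NADPH regeneration system for 60 min at room temperature. Luciferin read by luminescence; normalized to 1.43 uM quinidine.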

[18] = qHTS Assay for Identification of Small Molecule Antagonists for Thrombopoietin (TPO) Signaling Pathway (AID 918); conditions: TPO-dependent cell signaling reporter, antagonist mode; further: potency means the concentration at half of the fitted maximal effect; nearly all actives have a fitted effect of over 60% in size
Method in brief: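 Ba/F3 (murine, hTPO-R, GPIIb-luc reporter); overnight IL-3 withdrawal; cpd + TPO 26 pM final (EC50); 24 h 37 C/5% CO2; Steadylite luminescence after 10 min RT.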

[19] = Confirmation and Secondary Assay for Modulators of Hemoglobin Beta Chain Splicing at IVS2 705 locus (AID 930);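 further: HeLa cells stably expressing the EGFP-705 splicing reporter; GFP fluorescence per well restored by corrected splicing of the IVS2-705 intron in EGFP; series mostly up to about 46 µM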
Method in brief: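 HeLa EGFP-705 reporter; 500 cells/well, o/n 37C 5% CO2; cpd 2 d; 488 ex/500-520 em laser scan; total peak GFP intensity/well. Ref: 500 nM […] antisense PNA.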

Measured: Potency

Nc1nc(N)c2nc(-c3ccccc3)c(N)nc2n1
inactive: [1] | [2] | [3] | [4] | [5] | [6] | [7] | [8]

O=C(O)CCCCCCCC(=O)O
inactive: [4] | [9] | [5] | [6] | [10] | [7] | [11]

Brc1c(NC2=NCCN2)ccc2nccnc12
inactive: [4] | [12] | [13] | [14] | [15] | [6]

NC(=Nc1ccccc1)Nc1ccccc1
inactive: [1] | [2] | [3] | [9] | [16] | [8]

CN1CCN(CC(=O)N2c3ccccc3C(=O)Nc3cccnc32)CC1
inactive: [4] | [9] | [5] | [6]

CCCCOCCOCCOCc1cc2c(cc1CCC)OCO2
inactive: [1] | [2] | [3] | [16] | [8]

CC1=C(C)C(=O)C(CCCCC#CCCCC#CCO)=C(C)C1=O
inactive: [4] | [6] | [10]
active: [12] 5.01 µM | [17] 31.6 µM | [15] 5.01 µM

C[N+](C)(C)CCOC(N)=O
inactive: [4] | [9] | [15] | [5] | [6]

COC(=O)[C@H]1[C@H]2C[C@@H]3c4[nH]c5cc(OC)ccc5c4CCN3C[C@H]2C[C@@H](OC(=O)c2cc(OC)c(OC)c(OC)c2)[C@@H]1OC
inactive: [1] | [2] | [3] | [4] | [13] | [16] | [11]
active: [18] 31.6 µM | [7] 8.91 µM

CCCN(CCC)CCc1cccc2c1CC(=O)N2
inactive: [4] | [9] | [5] | [6] | [11]
active: [10] 17.8 µM

CC1=NS(=O)(=O)c2cc(Cl)ccc2N1
inactive and 7.94 µM (active): [17]
inactive: [4] | [12] | [13] | [15] | [5] | [6]

NC(N)=NC(=O)Cc1c(Cl)cccc1Cl
active: [17] 0.126 µM | [15] 0.251 µM
inactive: [4] | [12] | [13] | [6] | [7]

CCCCNC(=O)NS(=O)(=O)c1ccc(C)cc1
inactive: [1] | [2] | [3] | [4] | [17] | [15] | [5] | [16] | [7] | [8]

Cc1nc2ccccn2c(=O)c1CCN1CCC(C(=O)c2ccc(F)cc2)CC1
active: [7] 8.91 µM
inactive: [4] | [12] | [13] | [14] | [15] | [5] | [11]

Cc1scc2c1N(C(=O)CN1CCN(C)CC1)c1ccccc1NC2=O
inactive: [4] | [9] | [5] | [6]
active: [12] 2.51 µM | [17] 5.01 µM | [10] 0.0316 µM | [7] 0.0282 µM
inactive and 3.98 µM (active): [15]

COc1cc(Cc2cnc(N)nc2N)cc(OC)c1OC
not listed: [9] | [10] | [12] | [13] | [14] | [15] | [17] | [18]
inactive: all other assays above
